The supplement of paper PMC4466140

Key:
Assay in all cases: SPOT peptide array binding signal intensity (averaged, normalized) (arbitrary units (background-subtracted, floor 0; scale differs between SH3 domains)); higher = stronger binding of the SH3 domain to the peptide
AgAbp1 = target: AgAbp1
In short: (§1)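 Spot intensities were captured after detection with anti-GST antibody, an HRP-linked anti-mouse secondary and luminol, and quantified with Genespotter. The probes were GST-fused SH3 domains from four yeast species, produced in E. coli BL21(DE3), purified on glutathione Sepharose and incubated at 10 μg/ml overnight at 4°C on cellulose-bound synthetic 15-mer peptides with cysteines replaced by serines. Binding signal is the normalized, background-subtracted spot intensity averaged over replicates, and its arbitrary units differ between domains.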

AgBbc1 = target: AgBbc1
In short: as §1

AgBem1-D1 = target: AgBem1-D1
In short: as §1

AgBzz1-D1 = target: AgBzz1-D1
In short: as §1

AgBzz1-D2 = target: AgBzz1-D2
In short: as §1

AgCyk3 = target: AgCyk3
In short: as §1

AgFus1 = target: AgFus1
In short: as §1

AgHof1 = target: AgHof1
In short: as §1

AgHse1 = target: AgHse1
In short: as §1

AgLsb1 = target: AgLsb1
In short: as §1

AgLsb4 = target: AgLsb4
In short: as §1

AgMyo5 = target: AgMyo5
In short: as §1

AgNbp2 = target: AgNbp2
In short: as §1

AgRvs167 = target: AgRvs167
In short: as §1

AgSho1 = target: AgSho1
In short: as §1

AgSla1-D1-D2 = target: AgSla1-D1-D2
In short: as §1

AgSla1-D3 = target: AgSla1-D3
In short: as §1

CaAbp1-D1 = target: CaAbp1-D1
In short: as §1

CaAbp1-D2 = target: CaAbp1-D2
In short: as §1

CaBbc1 = target: CaBbc1
In short: as §1

CaBem1-D1 = target: CaBem1-D1
In short: as §1

CaBzz1-D1 = target: CaBzz1-D1
In short: as §1

CaBzz1-D2 = target: CaBzz1-D2
In short: as §1

CaCyk3 = target: CaCyk3
In short: as §1

CaFus1 = target: CaFus1
In short: as §1

CaHof1 = target: CaHof1
In short: as §1

CaHse1 = target: CaHse1
In short: as §1

CaLsb1 = target: CaLsb1
In short: as §1

CaLsb4 = target: CaLsb4
In short: as §1

CaMyo5 = target: CaMyo5
In short: as §1

CaNbp2 = target: CaNbp2
In short: as §1

CaRvs167 = target: CaRvs167
In short: as §1

CaRvs167-3 = target: CaRvs167-3
In short: as §1

CaSho1 = target: CaSho1
In short: as §1

CaSla1-D1-D2 = target: CaSla1-D1-D2
In short: as §1

CaSla1-D3 = target: CaSla1-D3
In short: as §1

ScAbp1 = target: ScAbp1
In short: as §1

ScBbc1 = target: ScBbc1
In short: as §1

ScBem1-D1 = target: ScBem1-D1
In short: as §1

ScBzz1-D1 = target: ScBzz1-D1
In short: as §1

ScBzz1-D2 = target: ScBzz1-D2
In short: as §1

ScCyk3 = target: ScCyk3
In short: as §1

ScFus1 = target: ScFus1
In short: as §1

ScHof1 = target: ScHof1
In short: as §1

ScHse1 = target: ScHse1
In short: as §1

ScLsb1 = target: ScLsb1
In short: as §1

ScLsb2 = target: ScLsb2
In short: as §1

ScLsb3 = target: ScLsb3
In short: as §1

ScLsb4 = target: ScLsb4
In short: as §1

ScMyo3 = target: ScMyo3
In short: as §1

ScMyo5 = target: ScMyo5
In short: as §1

ScNbp2 = target: ScNbp2
In short: as §1

ScPex13 = target: ScPex13
In short: as §1

ScRvs167 = target: ScRvs167
In short: as §1

ScSho1 = target: ScSho1
In short: as §1

ScSla1-D1-D2 = target: ScSla1-D1-D2
In short: as §1

ScSla1-D3 = target: ScSla1-D3
In short: as §1

SpAbp1-D1 = target: SpAbp1-D1
In short: as §1

SpBbc1 = target: SpBbc1
In short: as §1

SpBzz1-D1 = target: SpBzz1-D1
In short: as §1

SpBzz1-D2 = target: SpBzz1-D2
In short: as §1

SpCyk3 = target: SpCyk3
In short: as §1

SpHof1 = target: SpHof1
In short: as §1

SpHof1-2 = target: SpHof1-2
In short: as §1

SpHof1-3 = target: SpHof1-3
In short: as §1

SpHse1 = target: SpHse1
In short: as §1

SpLsb1 = target: SpLsb1
In short: as §1

SpLsb4 = target: SpLsb4
In short: as §1

SpMyo1 = target: SpMyo1
In short: as §1

SpNbp2 = target: SpNbp2
In short: as §1

SpPex13 = target: SpPex13
In short: as §1

SpRvs167 = target: SpRvs167
In short: as §1

SpSla1-D1-D2 = target: SpSla1-D1-D2
In short: as §1

SpSla1-D3 = target: SpSla1-D3
In short: as §1

## HGKRRAPLLLAKLDV
AgAbp1
  SPOT peptide array binding signal intensity: 19
AgBbc1
  SPOT peptide array binding signal intensity: 2
AgBem1-D1
  SPOT peptide array binding signal intensity: 26
AgBzz1-D1
  SPOT peptide array binding signal intensity: 82
AgBzz1-D2
  SPOT peptide array binding signal intensity: 34.5
AgCyk3
  SPOT peptide array binding signal intensity: 7
AgFus1
  SPOT peptide array binding signal intensity: 93
AgHof1
  SPOT peptide array binding signal intensity: 13.5
AgHse1
  SPOT peptide array binding signal intensity: 145
AgLsb1
  SPOT peptide array binding signal intensity: ≤ 0
AgLsb4
  SPOT peptide array binding signal intensity: 29.5
AgMyo5
  SPOT peptide array binding signal intensity: 3
AgNbp2
  SPOT peptide array binding signal intensity: 58
AgRvs167
  SPOT peptide array binding signal intensity: 6.67
AgSho1
  SPOT peptide array binding signal intensity: 6
AgSla1-D1-D2
  SPOT peptide array binding signal intensity: 94.5
AgSla1-D3
  SPOT peptide array binding signal intensity: 20
CaAbp1-D1
  SPOT peptide array binding signal intensity: 499
CaAbp1-D2
  SPOT peptide array binding signal intensity: 238
CaBbc1
  SPOT peptide array binding signal intensity: 57.8
CaBem1-D1
  SPOT peptide array binding signal intensity: 44
CaBzz1-D1
  SPOT peptide array binding signal intensity: 94
CaBzz1-D2
  SPOT peptide array binding signal intensity: 51.8
CaCyk3
  SPOT peptide array binding signal intensity: 37
CaFus1
  SPOT peptide array binding signal intensity: 312
CaHof1
  SPOT peptide array binding signal intensity: ≤ 0
CaHse1
  SPOT peptide array binding signal intensity: 7.75
CaLsb1
  SPOT peptide array binding signal intensity: 0.25
CaLsb4
  SPOT peptide array binding signal intensity: 26
CaMyo5
  SPOT peptide array binding signal intensity: 4
CaNbp2
  SPOT peptide array binding signal intensity: 1060
CaRvs167
  SPOT peptide array binding signal intensity: 7.67
CaRvs167-3
  SPOT peptide array binding signal intensity: 17.5
CaSho1
  SPOT peptide array binding signal intensity: 95
CaSla1-D1-D2
  SPOT peptide array binding signal intensity: 122
CaSla1-D3
  SPOT peptide array binding signal intensity: 8.75
ScAbp1
  SPOT peptide array binding signal intensity: 50
ScBbc1
  SPOT peptide array binding signal intensity: 12.2
ScBem1-D1
  SPOT peptide array binding signal intensity: 30
ScBzz1-D1
  SPOT peptide array binding signal intensity: 21.5
ScBzz1-D2
  SPOT peptide array binding signal intensity: 27
ScCyk3
  SPOT peptide array binding signal intensity: 102
ScFus1
  SPOT peptide array binding signal intensity: 136
ScHof1
  SPOT peptide array binding signal intensity: 0.5
ScHse1
  SPOT peptide array binding signal intensity: 732
ScLsb1
  SPOT peptide array binding signal intensity: ≤ 0
ScLsb2
  SPOT peptide array binding signal intensity: ≤ 0
ScLsb3
  SPOT peptide array binding signal intensity: 16.5
ScLsb4
  SPOT peptide array binding signal intensity: ≤ 0
ScMyo3
  SPOT peptide array binding signal intensity: 1
ScMyo5
  SPOT peptide array binding signal intensity: 5.5
ScNbp2
  SPOT peptide array binding signal intensity: 210
ScPex13
  SPOT peptide array binding signal intensity: ≤ 0
ScRvs167
  SPOT peptide array binding signal intensity: 11.3
ScSho1
  SPOT peptide array binding signal intensity: 186
ScSla1-D1-D2
  SPOT peptide array binding signal intensity: 126
ScSla1-D3
  SPOT peptide array binding signal intensity: 20.5
SpAbp1-D1
  SPOT peptide array binding signal intensity: 55
SpBbc1
  SPOT peptide array binding signal intensity: 0.5
SpBzz1-D1
  SPOT peptide array binding signal intensity: 204
SpBzz1-D2
  SPOT peptide array binding signal intensity: ≤ 0
SpCyk3
  SPOT peptide array binding signal intensity: 18
SpHof1
  SPOT peptide array binding signal intensity: 31.2
SpHof1-2
  SPOT peptide array binding signal intensity: 4.25
SpHof1-3
  SPOT peptide array binding signal intensity: 242
SpHse1
  SPOT peptide array binding signal intensity: 235
SpLsb1
  SPOT peptide array binding signal intensity: ≤ 0
SpLsb4
  SPOT peptide array binding signal intensity: 21.5
SpMyo1
  SPOT peptide array binding signal intensity: 2
SpNbp2
  SPOT peptide array binding signal intensity: 63.5
SpPex13
  SPOT peptide array binding signal intensity: 10
SpRvs167
  SPOT peptide array binding signal intensity: ≤ 0
SpSla1-D1-D2
  SPOT peptide array binding signal intensity: ≤ 0
SpSla1-D3
  SPOT peptide array binding signal intensity: 2
